# Results published in the supplement of paper PMC4466140.
# Assays:
# Assay in all cases: SPOT peptide array binding signal intensity (averaged, normalized) (arbitrary units (background-subtracted, floor 0; scale differs between SH3 domains)); higher = stronger binding of the SH3 domain to the peptide
# AgAbp1 = target: AgAbp1
# Outline: (§1)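 GST-SH3 fusions from four yeast species, purified on glutathione Sepharose, were incubated at 10 μg/ml overnight at 4°C on membranes of synthetic 15-mer peptides in which cysteines were replaced with serines. Binding signal is the normalized, background-subtracted spot intensity averaged over replicates, in domain-specific arbitrary units.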
# AgBbc1 = target: AgBbc1
# Outline: as §1
# AgBem1-D1 = target: AgBem1-D1
# Outline: as §1
# AgBzz1-D1 = target: AgBzz1-D1
# Outline: as §1
# AgBzz1-D2 = target: AgBzz1-D2
# Outline: as §1
# AgCyk3 = target: AgCyk3
# Outline: as §1
# AgFus1 = target: AgFus1
# Outline: as §1
# AgHof1 = target: AgHof1
# Outline: as §1
# AgHse1 = target: AgHse1
# Outline: as §1
# AgLsb1 = target: AgLsb1
# Outline: as §1
# AgLsb4 = target: AgLsb4
# Outline: as §1
# AgMyo5 = target: AgMyo5
# Outline: as §1
# AgNbp2 = target: AgNbp2
# Outline: as §1
# AgRvs167 = target: AgRvs167
# Outline: as §1
# AgSho1 = target: AgSho1
# Outline: as §1
# AgSla1-D1-D2 = target: AgSla1-D1-D2
# Outline: as §1
# AgSla1-D3 = target: AgSla1-D3
# Outline: as §1
# CaAbp1-D1 = target: CaAbp1-D1
# Outline: as §1
# CaAbp1-D2 = target: CaAbp1-D2
# Outline: as §1
# CaBbc1 = target: CaBbc1
# Outline: as §1
# CaBem1-D1 = target: CaBem1-D1
# Outline: as §1
# CaBzz1-D1 = target: CaBzz1-D1
# Outline: as §1
# CaBzz1-D2 = target: CaBzz1-D2
# Outline: as §1
# CaCyk3 = target: CaCyk3
# Outline: as §1
# CaFus1 = target: CaFus1
# Outline: as §1
# CaHof1 = target: CaHof1
# Outline: as §1
# CaHse1 = target: CaHse1
# Outline: as §1
# CaLsb1 = target: CaLsb1
# Outline: as §1
# CaLsb4 = target: CaLsb4
# Outline: as §1
# CaMyo5 = target: CaMyo5
# Outline: as §1
# CaNbp2 = target: CaNbp2
# Outline: as §1
# CaRvs167 = target: CaRvs167
# Outline: as §1
# CaRvs167-3 = target: CaRvs167-3
# Outline: as §1
# CaSho1 = target: CaSho1
# Outline: as §1
# CaSla1-D1-D2 = target: CaSla1-D1-D2
# Outline: as §1
# CaSla1-D3 = target: CaSla1-D3
# Outline: as §1
# ScAbp1 = target: ScAbp1
# Outline: as §1
# ScBbc1 = target: ScBbc1
# Outline: as §1
# ScBem1-D1 = target: ScBem1-D1
# Outline: as §1
# ScBzz1-D1 = target: ScBzz1-D1
# Outline: as §1
# ScBzz1-D2 = target: ScBzz1-D2
# Outline: as §1
# ScCyk3 = target: ScCyk3
# Outline: as §1
# ScFus1 = target: ScFus1
# Outline: as §1
# ScHof1 = target: ScHof1
# Outline: as §1
# ScHse1 = target: ScHse1
# Outline: as §1
# ScLsb1 = target: ScLsb1
# Outline: as §1
# ScLsb2 = target: ScLsb2
# Outline: as §1
# ScLsb3 = target: ScLsb3
# Outline: as §1
# ScLsb4 = target: ScLsb4
# Outline: as §1
# ScMyo3 = target: ScMyo3
# Outline: as §1
# ScMyo5 = target: ScMyo5
# Outline: as §1
# ScNbp2 = target: ScNbp2
# Outline: as §1
# ScPex13 = target: ScPex13
# Outline: as §1
# ScRvs167 = target: ScRvs167
# Outline: as §1
# ScSho1 = target: ScSho1
# Outline: as §1
# ScSla1-D1-D2 = target: ScSla1-D1-D2
# Outline: as §1
# ScSla1-D3 = target: ScSla1-D3
# Outline: as §1
# SpAbp1-D1 = target: SpAbp1-D1
# Outline: as §1
# SpBbc1 = target: SpBbc1
# Outline: as §1
# SpBzz1-D1 = target: SpBzz1-D1
# Outline: as §1
# SpBzz1-D2 = target: SpBzz1-D2
# Outline: as §1
# SpCyk3 = target: SpCyk3
# Outline: as §1
# SpHof1 = target: SpHof1
# Outline: as §1
# SpHof1-2 = target: SpHof1-2
# Outline: as §1
# SpHof1-3 = target: SpHof1-3
# Outline: as §1
# SpHse1 = target: SpHse1
# Outline: as §1
# SpLsb1 = target: SpLsb1
# Outline: as §1
# SpLsb4 = target: SpLsb4
# Outline: as §1
# SpMyo1 = target: SpMyo1
# Outline: as §1
# SpNbp2 = target: SpNbp2
# Outline: as §1
# SpPex13 = target: SpPex13
# Outline: as §1
# SpRvs167 = target: SpRvs167
# Outline: as §1
# SpSla1-D1-D2 = target: SpSla1-D1-D2
# Outline: as §1
# SpSla1-D3 = target: SpSla1-D3
# Outline: as §1
binder,measurement,setting,value
HVRRSILALPLGVLL,SPOT peptide array binding signal intensity,AgAbp1,8
same,SPOT peptide array binding signal intensity,AgBbc1,2.75
same,SPOT peptide array binding signal intensity,AgBem1-D1,39
same,SPOT peptide array binding signal intensity,AgBzz1-D1,≤ 0
same,SPOT peptide array binding signal intensity,AgBzz1-D2,2.5
same,SPOT peptide array binding signal intensity,AgCyk3,1
same,SPOT peptide array binding signal intensity,AgFus1,605
same,SPOT peptide array binding signal intensity,AgHof1,22.8
same,SPOT peptide array binding signal intensity,AgHse1,325
same,SPOT peptide array binding signal intensity,AgLsb1,61.5
same,SPOT peptide array binding signal intensity,AgLsb4,201
same,SPOT peptide array binding signal intensity,AgMyo5,≤ 0
same,SPOT peptide array binding signal intensity,AgNbp2,57
same,SPOT peptide array binding signal intensity,AgRvs167,0.5
same,SPOT peptide array binding signal intensity,AgSho1,64
same,SPOT peptide array binding signal intensity,AgSla1-D1-D2,6
same,SPOT peptide array binding signal intensity,AgSla1-D3,5
same,SPOT peptide array binding signal intensity,CaAbp1-D1,120
same,SPOT peptide array binding signal intensity,CaAbp1-D2,85
same,SPOT peptide array binding signal intensity,CaBbc1,10
same,SPOT peptide array binding signal intensity,CaBem1-D1,10
same,SPOT peptide array binding signal intensity,CaBzz1-D1,21
same,SPOT peptide array binding signal intensity,CaBzz1-D2,22
same,SPOT peptide array binding signal intensity,CaCyk3,3
same,SPOT peptide array binding signal intensity,CaFus1,2060
same,SPOT peptide array binding signal intensity,CaHof1,≤ 0
same,SPOT peptide array binding signal intensity,CaHse1,25
same,SPOT peptide array binding signal intensity,CaLsb1,0.25
same,SPOT peptide array binding signal intensity,CaLsb4,47
same,SPOT peptide array binding signal intensity,CaMyo5,5.25
same,SPOT peptide array binding signal intensity,CaNbp2,450
same,SPOT peptide array binding signal intensity,CaRvs167,16.8
same,SPOT peptide array binding signal intensity,CaRvs167-3,7.75
same,SPOT peptide array binding signal intensity,CaSho1,439
same,SPOT peptide array binding signal intensity,CaSla1-D1-D2,≤ 0
same,SPOT peptide array binding signal intensity,CaSla1-D3,25
same,SPOT peptide array binding signal intensity,ScAbp1,22
same,SPOT peptide array binding signal intensity,ScBbc1,≤ 0
same,SPOT peptide array binding signal intensity,ScBem1-D1,10
same,SPOT peptide array binding signal intensity,ScBzz1-D1,12.5
same,SPOT peptide array binding signal intensity,ScBzz1-D2,3.5
same,SPOT peptide array binding signal intensity,ScCyk3,56
same,SPOT peptide array binding signal intensity,ScFus1,522
same,SPOT peptide array binding signal intensity,ScHof1,1.5
same,SPOT peptide array binding signal intensity,ScHse1,772
same,SPOT peptide array binding signal intensity,ScLsb1,5.5
same,SPOT peptide array binding signal intensity,ScLsb2,≤ 0
same,SPOT peptide array binding signal intensity,ScLsb3,182
same,SPOT peptide array binding signal intensity,ScLsb4,15.5
same,SPOT peptide array binding signal intensity,ScMyo3,≤ 0
same,SPOT peptide array binding signal intensity,ScMyo5,≤ 0
same,SPOT peptide array binding signal intensity,ScNbp2,114
same,SPOT peptide array binding signal intensity,ScPex13,≤ 0
same,SPOT peptide array binding signal intensity,ScRvs167,22.2
same,SPOT peptide array binding signal intensity,ScSho1,1000
same,SPOT peptide array binding signal intensity,ScSla1-D1-D2,5
same,SPOT peptide array binding signal intensity,ScSla1-D3,2
same,SPOT peptide array binding signal intensity,SpAbp1-D1,124
same,SPOT peptide array binding signal intensity,SpBbc1,2
same,SPOT peptide array binding signal intensity,SpBzz1-D1,30
same,SPOT peptide array binding signal intensity,SpBzz1-D2,≤ 0
same,SPOT peptide array binding signal intensity,SpCyk3,3
same,SPOT peptide array binding signal intensity,SpHof1,49
same,SPOT peptide array binding signal intensity,SpHof1-2,8.5
same,SPOT peptide array binding signal intensity,SpHof1-3,180
same,SPOT peptide array binding signal intensity,SpHse1,508
same,SPOT peptide array binding signal intensity,SpLsb1,2
same,SPOT peptide array binding signal intensity,SpLsb4,73.5
same,SPOT peptide array binding signal intensity,SpMyo1,2.5
same,SPOT peptide array binding signal intensity,SpNbp2,194
same,SPOT peptide array binding signal intensity,SpPex13,≤ 0
same,SPOT peptide array binding signal intensity,SpRvs167,9.83
same,SPOT peptide array binding signal intensity,SpSla1-D1-D2,2
same,SPOT peptide array binding signal intensity,SpSla1-D3,1
